# Measurements reported in PubChem BioAssay AID651820 (National Center for Advancing Translational Sciences (NCATS), 2012).
# In all, about 340,000 compounds went through this assay and about 12,000 (3.5%) were called active. Another 18% or so got no clear call; they are omitted. Only a selection was taken, and actives are over-represented in it overall. A number with no mark means an inactive call. Calls follow the shape of the dose curve; as a rule, active = well fitted inhibition curve with a large enough effect; inconclusive = small, poorly fitted or top-dose-only effect, or another doubt; inactive = no such curve, though single readings can be large or run the other way.
# Test: qHTS Assay for Inhibitors of Hepatitis C Virus (HCV)
# Details: Huh7.5.1 HCVcc-Cre infection, luciferase reporter, 44 h; series mostly up to 41.8 µM; activity change, negative = inhibition: at the top concentration
# Excerpt: Hepatitis C virus (HCV) infects about 200 million people in the world. Many infected people progress to chronic liver disease including cirrhosis with a risk of developing liver cancer. To date, there is no effective vaccine for hepatitis C. Current therapy based on interferon is only effective in about half of the patients and is associated with significant adverse effects. The fraction of people with HCV who can complete a successful treatment is estimated to be no more than 10 percent. Recent development of direct-acting antivirals against HCV, such as protease and polymerase inhibitors, is promising but still requires combination with peginterferon and ribavirin for maximal efficacy. In addition, these agents are associated with high rate of resistance and many have significant side effects. Due to the lack of a culture system for infectious HCV, the search for new HCV drugs has been greatly hampered. […] High-throughput screening (HTS) with an infectious HCV system would cover the complete spectrum of potentially druggable targets in all stages of HCV lifecycle, and would have more biological relevance than other cell-based assays. Moreover, targeting several key processes in the viral life cycle may not only increase antiviral efficacy; more importantly, it may also reduce the capacity of the virus to develop resistance to the compound. The goal of this project is to identify novel HCV inhibitors as new therapies for hepatitis C, using a highly sensitive and specific assay platform which is based on a HCV infectious cell culture system established in the laboratory and adapted for high-throughput HCV drug screen. NIH Chemical Genomics Center [NCGC] NIH Molecular Libraries Probe Centers Network [MLPCN] MLPCN Grant: MH095511 Assay Submitter (PI): Jake Liang, NIDDK
# The assay will start with plating 1,000 cells/well in 3 µL volume and culture for 4 h. Then 23 nL of compounds from the library collection will be added to each well, followed by adding 2.5 µL of HCVcc-Cre virus (~ 0.5 moi) and further cultured for 44 h before the luciferase assay. A volume of 4.5 µL luciferase substrates will be added to each well and the plates will be incubated at room temperature for 15 min. and then read for 15 sec. for the luciferase activity
# % is scaled to controls: 0 for no effect and ±100 for the full control effect.
Structure (SMILES),Potency,"activity change, negative = inhibition"
O=c1[nH]c(CN2CCOCC2)nc2cc(Cl)ccc12,,3.38%
Cc1cc(C)n(CC(O)COc2ccc(C(C)(C)C)cc2)n1 (stereo not given),,12.2%
CN(C)/N=C/c1cn(-c2ccccc2)nc1-c1cccnc1,,-5.06%
CCOC(=O)C1=C(C)Nc2sc(C(=O)c3ccc(Br)cc3)c(N)c2C1c1ccc(C(=O)OC)cc1 (stereo not given),8.91 µM (active),
O=C(O)Cc1ccc(NC(=O)Nc2cccc3ccccc23)cc1,,6.08%
OCCCNc1nccc(-c2cc(Nc3cccc(Cl)c3)ncn2)n1,2.82 µM (active),
O=C(OCC(=O)N1CCN(C(=O)c2ccco2)CC1)c1c(Cl)cccc1Cl,,16.5%
CCCCNCCS(=O)(=O)NCc1ccccc1,,9.37%
Cc1ccccc1NC(=O)Cc1nc(COC(=O)c2cccnc2Cl)cs1,,-13.6%
COc1ccccc1N(CC(=O)Nc1c(C)n(C)n(-c2ccccc2)c1=O)S(=O)(=O)c1ccccc1,,-1.73%
COc1ccccc1NC1=NC(c2ccc(Cl)cc2)N=C(N)N1 (stereo not given),10 µM (active),
CC1CCCCC1NC(=O)/C(C#N)=C/C=C/c1ccccc1[N+](=O)[O-] (stereo not given),11.2 µM (active),
O=C(NCCCO)c1cc2c([nH]c3ccccc32)c(-c2ccc(F)cc2)n1,14.1 µM (active),
Cc1ccc(OC(=O)c2cc3ccccc3o2)cc1,,4.88%
NC(=O)C1CCN(C(=O)c2cc(S(=O)(=O)N3CCN(c4ccccc4)CC3)ccc2Cl)CC1,,-5.21%
Cc1ccc(NC(=O)c2csc3c2CCCC3)cc1,,-16.9%
Cc1nc2sc(C(c3ccco3)N3CCOCC3)c(O)n2n1 (stereo not given),,0.269%
CC(OC(=O)CNC(=O)c1ccc(Cl)c([N+](=O)[O-])c1)C(=O)NCc1ccco1 (stereo not given),,-1.08% [at 8.37 µM]
Cc1ccc(CNC(=O)c2ccc3c(c2)S(=O)(=O)c2ccccc2C3=O)cc1,,-24.7%
Cc1cc(NC(=O)CSc2nnc(-c3ccco3)n2N)no1,,8.97%
Cc1ccc([C@@H]2CC=C(C(=O)O)[C@H](c3cccc(Cl)c3)N2S(=O)(=O)c2ccc(C)cc2)cc1,,23.6%
CN(CC(=O)Nc1ccc(N2CCOCC2)cc1)CC(=O)Nc1ccccc1[N+](=O)[O-],,0.537%
CCCCCCCCCCOC(=O)Cn1c(COc2cccc(OC)c2)[n+](C)c2ccccc21,,-14.4%
C#CCNc1ccc(C(=O)OCC)cc1,,20.7%
CC1CN(Cc2ccccc2)C(=S)NC1=O (stereo not given),,33.1%

Structure (SMILES),Potency,"activity change, negative = inhibition"
Cc1nc(-c2ccc(F)cc2)c(CC(=O)Nc2cc(S(=O)(=O)N3CCCCC3)ccc2C)s1,,-18.8%
COc1ccc(-c2ccc(CNCCCN3CCOCC3)o2)cc1Cl,11.2 µM (active),
c1csc(-c2cn3c(n2)SCC3)c1,,0.455%
Oc1ccc(N=Cc2c(O)ccc3ccccc23)cc1,,12%
CCCC(O)(c1ccccc1)C(c1ccccc1)c1ccccn1 (stereo not given),,4.16%
COc1ccc(S(=O)(=O)N2CCOCC2)cc1NC(=O)Cc1c(F)cccc1Cl,,-2.06%
CC(C)CC1NC(=O)c2cc(Cl)ccc2-n2c1nc1ccccc1c2=O (stereo not given),,11.4%
COc1ccc(C(=O)Nc2ccc(CN3CCOCC3)cc2)cc1,,3.24%
O=C(CCCCCCCC(=O)N1CCCCC1)N1CCCCC1,,-4.7%
CCNC(=O)N(CC)C[C@H]1N[C@@](CC)(C(=O)OC)[C@H]2C(=O)N(Cc3ccccc3)C(=O)[C@@H]12,,23% [at 8.37 µM]
Cc1cc(C(=O)N/N=C/c2cc([N+](=O)[O-])cc(C)c2O)n[nH]1,,0.137%
CCN(C(=O)CSc1ncnc2c1cnn2-c1ccccc1)C1CCS(=O)(=O)C1 (stereo not given),,-22.6%
Cn1c(=O)n(C)c2cc(S(=O)(=O)N3CCCc4ccccc43)ccc21,,-14.2%
COc1ccccc1OCCn1c(SCC(N)=O)nc2ccccc21,,7.46%
Cc1ccc2nc(-c3ccc(NC(=O)c4cccnc4)cc3)oc2c1,10 µM (active),
O=C(Nc1ccc(N2CCOCC2)cc1)c1ccc(-c2ccccc2[N+](=O)[O-])o1,11.2 µM (active),
O=C(O)Cc1sc(-c2ccccc2)nc1-c1cccs1,,7.27%
CC1CCN(c2ccc([N+](=O)[O-])c(SCCO)c2)CC1,10 µM (active),
O=C(N/N=C/c1sc(N2CCCCC2)nc1-c1cccs1)c1cccnc1,11.2 µM (active),
CCOC(=O)C1=C(C)N=C2c3ccccc3C(=O)C2C1c1ccc(Br)cc1 (stereo not given),,-21.8%
COc1ccc(-c2cnc(SCCNC(=O)c3ccc4c(c3)OCO4)[nH]2)cc1,,14.4% [at 8.37 µM]
Cn1c(=O)[nH]c(=O)c2c1nc(N1CCN(CCO)CC1)n2CCSc1nc2ccccc2s1,,10.5%
O=C(CSc1nnnn1-c1ccccc1)NCc1ccco1,,-12.8%
COC(=O)c1sc(NC(=O)c2ccc(OC)cc2OC)nc1C,,-8.74%
O=C(CCl)Nc1ccc(Sc2ccc(NC(=O)CCl)cc2)cc1,3.98 µM (active),
